Assay outcomes deposited in PubChem BioAssay by The Scripps Research Institute Molecular Screening Center.
Rows were chosen to be rich in hits. Some 3.5% of all compounds tested hit in one or more screens of this group.
FBW7 act = FBW7 E3 ligase activators, primary screen, biochemical, AlphaScreen, human; 0.13% of 650,000 active; normalized activity (activation), % at 26.1 µM; F-box/WD repeat-containing protein 7 (Homo sapiens), Q969H0; AID 1259310, 2017; AlphaScreen FBW7–phospho-cyclin E peptide binding, activator screen; in the data active means normalized activity above about 1.9%;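 further: purified mutant Fbw7 with reduced substrate affinity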
MITF primary = MITF inhibitors, primary screen, biochemical, AlphaScreen, human; Microphthalmia-associated transcription factor (Homo sapiens), O75030; AlphaScreen MITF homodimerization, bead proximity signal; inhibition, % at 2.6 µM; 0.91% of 650,000 active; in the data active means inhibition above about 50%;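 further: 0% = vehicle wells with protein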
Target sequence (O75030 whole entry, looked up): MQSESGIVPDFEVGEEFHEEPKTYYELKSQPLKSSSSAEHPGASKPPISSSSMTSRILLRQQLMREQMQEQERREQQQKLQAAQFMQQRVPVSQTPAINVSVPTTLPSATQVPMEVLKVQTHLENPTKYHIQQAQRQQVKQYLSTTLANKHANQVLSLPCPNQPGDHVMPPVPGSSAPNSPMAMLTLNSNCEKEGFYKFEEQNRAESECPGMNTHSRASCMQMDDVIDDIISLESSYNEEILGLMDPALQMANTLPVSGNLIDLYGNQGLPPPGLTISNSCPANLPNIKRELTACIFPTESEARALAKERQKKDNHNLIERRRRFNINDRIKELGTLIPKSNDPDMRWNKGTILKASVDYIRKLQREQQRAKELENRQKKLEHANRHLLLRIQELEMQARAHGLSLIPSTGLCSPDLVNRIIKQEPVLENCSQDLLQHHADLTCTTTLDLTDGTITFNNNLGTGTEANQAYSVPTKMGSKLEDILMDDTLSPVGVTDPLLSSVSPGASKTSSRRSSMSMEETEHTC
GPR151 activ = activators of human GPR151, primary screen, cell-based, PathHunter beta-arrestin, luminescence; PathHunter beta-arrestin GPR151 cells; activation, % at 11.2 µM; 1% of 650,000 active; in the data active means activation above about 4.9%;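 further: 0% = median of compound wells and 100% = cells with positive control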
TEAD-YAP block = TEAD-YAP interaction inhibition, primary screen, TEAD-YAP interaction inhibitor project, luminescence, HEK-TIYL cells; TEAD-Gal4/YAP UAS-luciferase luminescence; inhibition, % at 9.12 µM; 1.4% of 640,000 active; AID 1259422, 2018; in the data active means inhibition above about 32%;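 further: 0% = median of test compound wells and 100% = reference inhibitor wells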
MITF confirm = MITF inhibitors, retest of hits, confirmation, biochemical, AlphaScreen, triplicate; shares compounds with MITF primary; AlphaScreen MITF homodimerization, biotin/His-MITF beads; inhibition, % at 2.6 µM; 16% of 4,700 active;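 active means inhibition above a cutoff derived from the DMSO control wells, cut at about 28% in these data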;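 further: 0% = MITF dimer wells with DMSO only; inhibitors lower the bead chemiluminescence by keeping MITF from dimerizing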
AS interf DR = AlphaScreen optical interference compounds, dose response, counter-screen, biochemical, HTS. shares compounds with MITF primary. AlphaScreen optical interference counterscreen, cell-free. IC50, µM. 6% of 480 active. AID 1259373, 2018; call rule not given here
AlphaScreen intf2 = AlphaScreen optical interference compounds, counter-screen for MITF inhibitor project, biochemical, triplicate | shares compounds with MITF primary | LysRS AlphaScreen counterscreen, signal interference | inhibition, % at 2.6 µM | 7.6% of 4,700 active | AID 1259376, 2018;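 active means inhibition above a cutoff derived from the DMSO control wells, cut at about 30% in these data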
* = called active by the depositor; / = no result shown.

SMILES	FBW7 act	MITF primary	GPR151 activ	TEAD-YAP block	MITF confirm	AlphaScreen intf2	others
Cc1cc(C(=O)N/N=C/c2cccc([N+](=O)[O-])c2)c2ccccc2n1	0	6	2	12	/	/
O=C1CCCN1C(=O)CN1CCOCC1	0	53*	0	-9	3	6
Cc1ccc(Cl)cc1NC(=O)CN(c1ccc(Cl)cc1)S(C)(=O)=O	0	1	-1	13	/	/
CCOc1cc(CN2CCN(CC(C)C)C(CCO)C2)ccc1O (stereo not given)	0	17	1	6	/	/
Clc1ccc2c(c1)CC(c1nc(Nc3cncnc3)c3ccccc3n1)CO2 (stereo not given)	0	51*	0	2	55*	3	AS interf DR=>6.5
O=C(CN1CCCC1)Nc1c2c(nc3ccccc13)N(c1ccccc1)CC2	0	72*	0	4	4	8
CCC(C)N(C(=O)c1ccc([N+](=O)[O-])cc1)C(C)CC (stereo not given)	0	-18	-2	2	/	/
CCN1C(=O)/C(=C\C(C)=C\c2ccco2)SC1=S	0	18	0	-6	/	/
COc1cc(OCC(=O)O)cc(OC)c1OC	0	14	3	0	/	/
COc1cc(C(=O)Oc2ccccc2/C=N/NC(=O)c2cc(C)[nH]n2)cc(OC)c1OC	0	-1	1	-35	/	/
c1ccc(-c2ccc(-c3ccccn3)nn2)nc1	0	86*	-9	44*	99*	101*
FC(F)(F)c1ccc(Cn2cnc3c(NC4CC4)nc(-c4csc5ccccc45)nc32)cc1	0	4	1	-6	/	/
O=C(Nc1ccc(Cl)cc1)c1cnc2ccccn12	0	17	-1	-23	/	/
O=C(NC1CC1)C1CCN(C(=O)Nc2ccccc2)CC1	0	-1	-1	-55	/	/
O=C(NCC1CCCO1)C1CCN(Cc2c[nH]c3ccccc23)CC1 (stereo not given)	0	55*	0	-6	-15	-10
c1nc(Nc2ccc(N3CCOCC3)cc2)cc(N2CCC(N3CCOCC3)CC2)n1	0	2	5	-8	/	/
CCOc1ccccc1CN1CCN(Cc2ccc3c(c2)OCO3)CC1	0	52*	1	2	4	0
COc1cc(C(=O)N2CCN(Cc3ccccc3C)CC2)cc(OC)c1OC	0	60*	-1	1	38*	11	AS interf DR=>5.6
COc1ccc(CN2CCN(C(=O)c3ccc([N+](=O)[O-])cc3)CC2)cc1	0	60*	-1	7	-20	2
COCCNC(=O)CCCCn1c(=S)[nH]c2c([nH]c3ccc(OC)cc32)c1=O	1	52*	-1	4	-8	41*
CN(C)CCCOc1ccccc1-c1ccccc1	0	53*	0	6	-11	-4
COc1cccc(C2CC(=O)N3C(=C2C#N)SCC3(O)c2ccc(F)cc2)c1 (stereo not given)	0	1	0	-11	/	/
CCCS(=O)(=O)N1CCN(C(C)CC)CC1 (stereo not given)	0	52*	2	-3	-3	13
CCCCn1c(SCC(=O)Nc2ccccc2OC)nc2ccsc2c1=O	0	58*	-1	2	-1	1
Fc1ccc(CN2CCN(C3CC4CCC3C4)CC2)cc1 (stereo not given)	0	79*	0	-10	2	0
SMILES	FBW7 act	MITF primary	GPR151 activ	TEAD-YAP block	MITF confirm	AlphaScreen intf2	others
c1ccc(Cc2nnc3n2CCN(Cc2cnc(-c4ccccc4)s2)CC3)cc1	0	10	0	6	/	/
COc1ccc(CN2CCN(C(=O)c3ccncc3)CC2)cc1OC	0	70*	0	3	-9	-3
CCCS(=O)(=O)N1CCN(Cc2nc3ccc(OC)cc3[nH]2)CC1	0	66*	2	-10	1	21
COc1ccccc1NC(=S)NC(=O)c1ccc(F)cc1	0	4	0	-11	/	/
CCC(C)(C)c1ccc(OCCN2CCNCC2)c(Cl)c1	0	61*	1	-1	-8	-6
Cc1[nH][nH]c(=O)c1C(c1cccc([N+](=O)[O-])c1)c1c(C)[nH][nH]c1=O	-1	9	2	2	/	/
CCOc1ccc(N2CCN(CC(=O)Nc3ccc(SC)cc3)C2=O)cc1	0	61*	-1	-5	1	15
Cn1cc(-c2nc(Nc3ccc(-n4cnc(N5CCOCC5)n4)cc3)ncc2Br)cn1	0	57*	0	4	67*	3	AS interf DR=>6.5
O=C(NCc1cccnc1)C1CCN(CC2CC=CCC2)CC1 (stereo not given)	0	63*	1	0	11	15
Cc1ccc(-c2cc(C(F)(F)F)n3nc(C(=O)NCCCn4ccnc4)cc3n2)cc1C	0	4	1	0	/	/
NCCCC[C@@H]1NC(=O)[C@@H]2C[C@H](NCc3ccc(Cl)s3)CN2C1=O	0	6	3	13	/	/
O=C1CCCN1CCCNCC(=O)N1c2ccccc2Sc2ccccc21	0	76*	-1	3	-16	-1
O=C(Cn1c(=O)oc2cc(S(=O)(=O)N3CCCCCC3)ccc21)NC1CCCCC1	0	8	-1	1	/	/
COc1cc(OC)c(OC)cc1CN1CCN(C(=O)c2cccnc2)CC1	0	68*	-1	-12	4	4
COC(=O)c1ccc(NC(=O)CN2CCN(Cc3nc4ccccc4n3C)CC2)cc1	0	70*	0	2	3	20
O=C(O)C1CC(O)CN1S(=O)(=O)c1ccc(Cl)c(Cl)c1 (stereo not given)	0	65*	-1	10	-6	-10
CC(=O)Nc1cc(-c2ccc(Cl)cc2)nn1-c1ccccc1	0	81*	1	-4	-3	-5
O=C(COC(=O)COc1ccc(Cl)cc1)NCc1ccco1	0	52*	1	0	56*	-6	AS interf DR=>7.2
CC1=C(c2ccc(C)cc2)S(=O)(=O)N=C1Nc1ccc(C)cc1	0	-7	0	-76	/	/
CCOC(=O)c1c(NC(=S)N2CCN(S(C)(=O)=O)CC2)sc2c1CCCC2	0	69*	1	5	11	7
